Compound activity deposited in PubChem by The Scripps Research Institute Molecular Screening Center.
TEAD-YAP inh: TEAD-YAP interaction inhibition; inhibition, % at 9.12 µM; AID 1259422; 640,000 compounds, 1.4% hits; HEK-TIYL cells, TEAD-Gal4/YAP UAS-luciferase luminescence; in the data active means inhibition above about 32%
MITF inh: human MITF inhibition, primary screen; AlphaScreen MITF homodimerization, bead proximity signal; inhibition, % at 2.6 µM; 650,000 compounds, 0.91% hits; AID 1259374; in the data active means inhibition above about 50%
GPR151 activ: activators of human GPR151. PathHunter beta-arrestin GPR151 cells, luminescence. activation, % at 11.2 µM. 650,000 compounds, 1% hits; in the data active means activation above about 4.9%
Target sequence (Q8TDV0 whole entry, looked up): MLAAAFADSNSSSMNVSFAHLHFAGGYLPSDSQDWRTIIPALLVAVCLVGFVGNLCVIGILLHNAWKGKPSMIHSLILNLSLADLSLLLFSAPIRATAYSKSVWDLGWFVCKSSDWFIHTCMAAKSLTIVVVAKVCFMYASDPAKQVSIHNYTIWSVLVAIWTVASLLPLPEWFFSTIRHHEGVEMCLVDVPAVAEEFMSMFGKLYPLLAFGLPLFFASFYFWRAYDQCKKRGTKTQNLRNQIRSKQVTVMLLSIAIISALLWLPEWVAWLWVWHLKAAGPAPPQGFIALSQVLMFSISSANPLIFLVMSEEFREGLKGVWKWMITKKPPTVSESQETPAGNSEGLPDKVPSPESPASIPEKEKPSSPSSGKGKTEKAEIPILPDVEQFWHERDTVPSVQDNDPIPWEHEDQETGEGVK
FBW7 activator: human FBW7 E3 ligase activation, primary screen; normalized activity (activation), % at 26.1 µM; AlphaScreen FBW7–phospho-cyclin E peptide binding, activator screen; Q969H0; AID 1259310; 650,000 compounds, 0.13% hits; in the data active means normalized activity above about 1.9%;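 further: purified mutant Fbw7 with reduced substrate affinity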
Each line names hits and unclear results; the compound was inactive in the other large screens; ! = not confirmed by another sample. Only some compounds are listed: those with a hit (about 3.5% of all), similar ones and a draw of the others.

COc1ccc(-c2ccc(-c3noc(-c4cccnc4)n3)c(OC)n2)cc1	none
Cc1cccc(NCC(O)Cn2c(C)c(C)c3ccccc32)c1C (configuration not stated)	MITF inh 51
CCOC(=O)c1ccc(Nc2ccc([N+](=O)[O-])c3nonc23)cc1	FBW7 activator 1.9
O=c1c2ccccc2cnn1-c1ccc(Cl)c(Cl)c1	none
O=C(N/N=C/c1ccccc1O)c1cccc2cc[nH]c12	TEAD-YAP inh 81
COc1ccc2c(c1)CCc1c(C(=O)Nc3cccc(O)c3)noc1-2	TEAD-YAP inh 95
COc1ccc2c(c1)O[C@@H]1COc3cc(OC)c(OC)cc3[C@@H]1C2=O	TEAD-YAP inh 32.3
COc1ccc(S(=O)(=O)N2CCC(NC(=O)c3ccccc3C)CC2)cc1	none
COC(=O)c1c(NC(=O)/C=C\C(=O)O)sc(Cc2ccccc2)c1C	TEAD-YAP inh 32.4
COC(=O)c1cc(OC)c(OC)cc1NC(=O)c1ccc(C)cc1Cl	none
Cc1cccc(N=C(NN)c2ccc3ccccc3n2)c1	TEAD-YAP inh 66
Cc1ncn(-c2ccc(Nc3ncc4cccc(-c5cccnc5)c4n3)cc2)n1	TEAD-YAP inh 46
CN1CC(=O)N(CC(=O)Nc2ccc(F)c([N+](=O)[O-])c2)C1=O	none
COc1cc(/C=C2\C(=O)ON=C2C)cc(Br)c1O	MITF inh 81
O=C(CSc1ncccc1C(=O)O)c1ccc2ccccc2c1	none
COc1ccc(OC)c(CNc2ncc(-c3cccc(Cl)c3)n2C)c1	TEAD-YAP inh 45
COc1ccnc(N2CCC(NCCN3CCCC3)CC2)n1	none
O=C(N/N=C/c1cc(Br)ccc1F)c1cccs1	none
Oc1ccc(CCNc2nc(Nc3ccncc3)nc3c2ncn3-c2ccccc2)cc1	TEAD-YAP inh 55.9
Cc1ccc(-c2nn(CN3CCCc4ccccc43)c(=S)n2-c2ccccc2)cc1	TEAD-YAP inh 48.7
Cc1cc(C)cc(C(=O)NCC(=O)OCC(=O)c2cc(C)n(Cc3ccco3)c2C)c1	none
COc1ccc(-c2nn(-c3ccccc3)cc2C(=O)O)cc1[N+](=O)[O-]	none
CCc1nnc(NC(=O)c2sc3nc4cc(C)c(C)cc4cc3c2N)s1	none
O=C(c1cnn(-c2ccccc2)n1)N1CCN(c2cc(N3CCCCC3)ncn2)CC1	none
Cc1cccc(-c2noc(-c3ccc(C(C)(C)C)cc3)n2)c1	TEAD-YAP inh 49
c1cnc(SCCCOc2ccc3ccccc3c2)nc1	none
CCC(C)Nc1c(-c2ccc(C)cc2)c(=O)c1=O (configuration not stated)	none
Cc1ccccc1C(=O)Nc1cc(-c2nc3cc(C(C)C)ccc3o2)ccc1Cl	none
COc1cc(OC)cc(-c2nc(-c3ccccn3)no2)c1	none
c1ccc(-c2ccn[nH]2)c(Nc2ccnc(Nc3ccc(N4CCOCC4)cc3)c2)c1	TEAD-YAP inh 38.2
O=C1Nc2c(C(F)(F)F)cccc2C12SCCS2	TEAD-YAP inh 34
Cc1c2oc3c(C)ccc(C(=O)N[C@@H]4C(=O)N[C@H](C(C)C)C(=O)N5CCC[C@H]5C(=O)N(C)CC(=O)N(C)[C@@H](C(C)C)C(=O)O[C@@H]4C)c3nc-2c(C(=O)N[C@@H]2C(=O)N[C@H](C(C)C)C(=O)N3CCC[C@H]3C(=O)N(C)CC(=O)N(C)[C@@H](C(C)C)C(=O)O[C@@H]2C)c(N)c1=O	TEAD-YAP inh 95.7
CC(=O)NCCNCC(=O)Nc1ccc(-c2ccccc2)cc1	none
CCc1ccccc1OCC(=O)Nc1ccccc1C(N)=O	none
CCOC(=O)CCCCNCc1ccccc1F	none
CC(C)(C)C(=O)Nc1cccc(-c2nc3ncccc3o2)c1	none
c1ccc(Nc2nc(NCc3nc4ccccc4[nH]3)c3ncn(-c4ccsc4)c3n2)nc1	TEAD-YAP inh 78.2
COc1ccc(OC)c(C2C(C#N)=C(N)N(N(C)C)C3=C2C(=O)CC(C)(C)C3)c1 (configuration not stated)	none
CCOC(=O)C1=C(C)NC2=C(C(=O)CC(c3cccs3)C2)C1c1cccs1 (configuration not stated)	TEAD-YAP inh 51.2!
COc1ccc(CN2CCN(Cc3ccc4c(c3)OCO4)CC2)cc1C	none
COc1ccc(C(=O)Nc2cc(C)ccc2O)cc1	TEAD-YAP inh 44
O=C(NCCc1ccccc1)c1ccc2cncc(-c3ccccc3)c2n1	TEAD-YAP inh 47
Cc1ccc(NS(C)(=O)=O)c(C)c1	none
O=C(NC1CCCCC1)N1CCC(c2nc3c(nnn3Cc3ccccc3)c(=O)[nH]2)CC1	TEAD-YAP inh 44
CCN(CC)S(=O)(=O)c1cc(C(=O)Nc2ccc(Br)cc2)ccc1OC	TEAD-YAP inh 46.6
CC(=O)c1ccc(N=Nc2ccc3nonc3c2N)cc1	TEAD-YAP inh 49.9
c1ccc(-n2cnc3c(Nc4ccc(N5CCOCC5)cc4)nc(Nc4ccccn4)nc32)cc1	TEAD-YAP inh 58
COc1cc(OC)cc(C(=O)NN=C2CCN(C)CC2)c1	TEAD-YAP inh 51
CCOc1cc(/C=N/NC(=O)c2cc(C(C)C)[nH]n2)ccc1O	none
COc1cccc(-n2c(SCC(=O)Nc3ccc(C(C)C)cc3)nc3n[nH]c(C)c3c2=N)c1	TEAD-YAP inh 37
CCN1CCN(C(=O)c2cc(S(=O)(=O)N3CCCCC3)c[nH]2)CC1	none
CCN(CC)C(=O)C1CCCN(c2nc(Nc3ccc(NC(C)=O)cc3)nc(N(CC)CC)n2)C1 (configuration not stated)	none
COc1cccc(C(=O)/C=C/Nc2cc(OC)ccc2OC)c1	none
O=C1CSc2ccc(C(=O)N3CCN(c4cccc(Cl)c4)CC3)cc2N1	TEAD-YAP inh 56
O=C(CSc1ccccc1)Nc1cc(Cl)ccc1O	none
Nc1cccc(-c2cccc(C(=O)NCCCN3CCCC3=O)c2)c1	TEAD-YAP inh 41
O=C(CSc1nc2ccc([N+](=O)[O-])cc2[nH]1)Nc1ccc(F)c(F)c1	TEAD-YAP inh 68.5
CC1=NOC(=O)/C1=C/c1ccc(O)cc1O	MITF inh 53
c1cncc(-c2nc3c4ccccc4nc(NCCCN4CCCCCC4)n3n2)c1	TEAD-YAP inh 69
CN=c1scc(-c2cccs2)n1/N=C/c1ccc(O)c(O)c1O	TEAD-YAP inh 71.2
Cc1cc(C)cc(NS(=O)(=O)c2ccc3c(c2)OCC(=O)N3)c1	none
COc1ccc2ccccc2c1I	none
O=C(COc1ccccc1)N1CCN(c2ccc(Nc3ccccn3)nn2)CC1	none
Cc1cc(Cl)c(S(N)(=O)=O)cc1OCC(=O)NC1CCCCC1	none
COC(=O)CNc1ncnc2scc(-c3ccccc3)c12	none
COc1cc2c(cc1OC)n(CC(=O)NCc1ccccc1Cl)n1c(C)cc(=O)nc21	none
